Laboratory results reported in PubChem BioAssay (Tox21).
Inconclusive results are not listed. Entries that show only a call come without a potency. Unmarked numbers belong to inactive results. Active and inactive are the calls of the source. Unless noted, calls come from the whole dose curve.

Assay: cAMP Responsive Elements (CRE) small molecule agonists, cell-based qHTS assay (AID 1963590)
Details: CRE-bla HEK293T, beta-lactamase FRET ratio, 3 h; series mostly up to 92.4 µM
Outline: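 Test agents in DMSO were incubated 3 h at 37 C/5% CO2 with CRE-bla HEK 293T cells seeded 18 h earlier; LiveBLAzer B/G FRET substrate was added and read after 2 h at room temperature.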

| SMILES | Potency | activation |
| --- | --- | --- |
| CCCCCCCCCCCCOCC1CO1 (centres undefined) | inactive | – |
| CCC/C=C/C=O | inactive | – |
| CCCCC(CC)COC(C)=O (centres undefined) | inactive | – |
| OCCNCCO | inactive | – |
| OC[C@H]1O[C@@H]2O[C@H]3[C@H](O)[C@@H](O)[C@@H](O[C@H]4[C@H](O)[C@@H](O)[C@@H](O[C@H]5[C@H](O)[C@@H](O)[C@@H](O[C@H]6[C@H](O)[C@@H](O)[C@@H](O[C@H]7[C@H](O)[C@@H](O)[C@@H](O[C@H]1[C@H](O)[C@H]2O)O[C@@H]7CO)O[C@@H]6CO)O[C@@H]5CO)O[C@@H]4CO)O[C@@H]3CO | inactive | – |
| O=C(O)c1ccc(C(=O)O)c(C(=O)O)c1 | inactive | – |
| O=C1c2ccccc2CCc2ccccc21 | inactive | – |
| C=CC(=O)NCOCCCC | inactive | – |
| N[C@@H](Cc1c[nH]c2ccc(O)cc12)C(=O)O | inactive | – |
| O=[N+]([O-])c1ccc2nc[nH]c2c1 | inactive | – |
| CN=C(NC#N)NCCSCc1nc[nH]c1C | inactive | – |
| O=C(O)c1ccccc1C(c1ccc(O)cc1)c1ccc(O)cc1 | inactive | – |
| CN(Cc1cnc2nc(N)nc(N)c2n1)c1ccc(C(=O)N[C@@H](CCC(=O)O)C(=O)O)cc1 | inactive | – |
| OC1CCCC1 | inactive | – |
| C[C@]12CCC(=O)C=C1CC[C@@H]1[C@@H]2[C@@H](O)C[C@@]2(C)[C@H]1CC[C@]2(O)C(=O)CO | inactive | – |
| S=C(NC1CCCCC1)NC1CCCCC1 | inactive | – |
| CC(C)c1ccc(S(=O)(=O)O)cc1 | inactive | – |
| CC(C)CC(C)O (centres undefined) | inactive | – |
| C[N+](C)(C)CCO | inactive | – |
| OCC(CO)(CO)CO | inactive | – |
| CC(C)OC(=O)C(C)(C)Oc1ccc(C(=O)c2ccc(Cl)cc2)cc1 | inactive | – |
| CCCCCCCCCCCC(=O)N(C)CC(=O)O | – | -0.74% [at 8.39 µM] |
| O=C(COc1ccc(Cl)cc1)N1CCN(Cc2ccc3c(c2)OCO3)CC1 | inactive | – |
| CCC(=O)O[C@H]1[C@H](O[C@@H]2[C@@H](C)[C@H](O[C@H]3C[C@@](C)(OC)[C@@H](O)[C@H](C)O3)[C@@H](C)C(=O)O[C@H](CC)[C@@](C)(O)[C@H](O)[C@@H](C)C(=O)[C@H](C)C[C@@]2(C)O)O[C@H](C)C[C@@H]1N(C)C | inactive | – |
| O=C1CC2(CCCC2)CC(=O)N1CCCCN1CCN(c2ncccn2)CC1 | inactive | – |

Assay: cAMP Responsive Elements (CRE) small molecule antagonists, cell-based qHTS assay (AID 1963591; active = well fitted inhibition curve with a large enough effect in the signal ratio in the repeat runs, not every such curve was filed as active; the % refers to the signal ratio)
Details: CRE-bla HEK293T, beta-lactamase FRET ratio; series mostly up to 92.4 µM
Outline: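 Reporter line CRE-bla HEK 293T in dialyzed-FBS DMEM; cells preincubated 18 h, treated 3 h with compound plus NKH477 (0.25 uM final); LiveBLAzer FRET, 2 h RT.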

| SMILES | Potency | activity change, negative = inhibition |
| --- | --- | --- |
| CCCCCCCCCCCCOCC1CO1 (centres undefined) | inactive | – |
| CCC/C=C/C=O | inactive | – |
| CCCCC(CC)COC(C)=O (centres undefined) | inactive | – |
| NC[C@H](O)c1ccc(O)c(O)c1 | inactive | – |
| CCCCC(CC)COP(=O)(O)OCC(CC)CCCC (centres undefined) | inactive | – |
| OC[C@H]1O[C@@H]2O[C@H]3[C@H](O)[C@@H](O)[C@@H](O[C@H]4[C@H](O)[C@@H](O)[C@@H](O[C@H]5[C@H](O)[C@@H](O)[C@@H](O[C@H]6[C@H](O)[C@@H](O)[C@@H](O[C@H]7[C@H](O)[C@@H](O)[C@@H](O[C@H]1[C@H](O)[C@H]2O)O[C@@H]7CO)O[C@@H]6CO)O[C@@H]5CO)O[C@@H]4CO)O[C@@H]3CO | inactive | – |
| O=c1[nH]cnc2[nH]ncc12 | inactive | – |
| Oc1ccc2cc(SSc3ccc4cc(O)ccc4c3)ccc2c1 | inactive | – |
| O=C(O)c1ccc(C(=O)O)c(C(=O)O)c1 | inactive | – |
| O=C1c2ccccc2CCc2ccccc21 | inactive | – |
| Clc1ccc2c(c1)C(N1CCNCC1)=Nc1ccccc1O2 | inactive | – |
| C=CC(=O)NCOCCCC | inactive | – |
| O=[N+]([O-])c1ccc2nc[nH]c2c1 | inactive | – |
| CN=C(NC#N)NCCSCc1nc[nH]c1C | inactive | – |
| O=C(O)c1ccccc1C(c1ccc(O)cc1)c1ccc(O)cc1 | inactive | – |
| CN(Cc1cnc2nc(N)nc(N)c2n1)c1ccc(C(=O)N[C@@H](CCC(=O)O)C(=O)O)cc1 | inactive | – |
| CC1COc2ccccc2N1C(=O)C(Cl)Cl (centres undefined) | inactive | – |
| C[C@]12CCC(=O)C=C1CC[C@@H]1[C@@H]2[C@@H](O)C[C@@]2(C)[C@H]1CC[C@]2(O)C(=O)CO | inactive | – |
| S=C(NC1CCCCC1)NC1CCCCC1 | inactive | – |
| CC(C)c1ccc(S(=O)(=O)O)cc1 | inactive | – |
| CC(C)CC(C)O (centres undefined) | inactive | – |
| C[N+](C)(C)CCO | inactive | – |
| OCC(CO)(CO)CO | inactive | – |
| CC(C)OC(=O)C(C)(C)Oc1ccc(C(=O)c2ccc(Cl)cc2)cc1 | inactive | – |
| CCCCCCCCCCCC(=O)N(C)CC(=O)O | – | 5.29% [at 8.39 µM] |
| O=C(COc1ccc(Cl)cc1)N1CCN(Cc2ccc3c(c2)OCO3)CC1 | inactive | – |
| CCC(=O)O[C@H]1[C@H](O[C@@H]2[C@@H](C)[C@H](O[C@H]3C[C@@](C)(OC)[C@@H](O)[C@H](C)O3)[C@@H](C)C(=O)O[C@H](CC)[C@@](C)(O)[C@H](O)[C@@H](C)C(=O)[C@H](C)C[C@@]2(C)O)O[C@H](C)C[C@@H]1N(C)C | inactive | – |
| NCCNCCNCCNCCN | – | -9.22% [at 8.39 µM] |
| O=C1CC2(CCCC2)CC(=O)N1CCCCN1CCN(c2ncccn2)CC1 | inactive | – |
